Assay results reported in the supplement of paper PMC11732987, “Enantioselective OTUD7B fragment discovery through chemoproteomics screening and high-throughput optimisation” (Communications Chemistry, 2025).

Experiments:
Assay in all cases: log2 ratio of Biotin-Ahx-Ub-VS probe labelling (fragment/DMSO); higher = less target engagement (more negative = stronger competition), active = hit call of the paper (q ≤ 0.05, log2 ratio ≤ -1)
Details in all cases: compound concentration: 200 uM; treatment time: 3 h
USP42 = biological target: T1, USP42 (UniProt Q9H9J4)
T1 sequence (whole entry): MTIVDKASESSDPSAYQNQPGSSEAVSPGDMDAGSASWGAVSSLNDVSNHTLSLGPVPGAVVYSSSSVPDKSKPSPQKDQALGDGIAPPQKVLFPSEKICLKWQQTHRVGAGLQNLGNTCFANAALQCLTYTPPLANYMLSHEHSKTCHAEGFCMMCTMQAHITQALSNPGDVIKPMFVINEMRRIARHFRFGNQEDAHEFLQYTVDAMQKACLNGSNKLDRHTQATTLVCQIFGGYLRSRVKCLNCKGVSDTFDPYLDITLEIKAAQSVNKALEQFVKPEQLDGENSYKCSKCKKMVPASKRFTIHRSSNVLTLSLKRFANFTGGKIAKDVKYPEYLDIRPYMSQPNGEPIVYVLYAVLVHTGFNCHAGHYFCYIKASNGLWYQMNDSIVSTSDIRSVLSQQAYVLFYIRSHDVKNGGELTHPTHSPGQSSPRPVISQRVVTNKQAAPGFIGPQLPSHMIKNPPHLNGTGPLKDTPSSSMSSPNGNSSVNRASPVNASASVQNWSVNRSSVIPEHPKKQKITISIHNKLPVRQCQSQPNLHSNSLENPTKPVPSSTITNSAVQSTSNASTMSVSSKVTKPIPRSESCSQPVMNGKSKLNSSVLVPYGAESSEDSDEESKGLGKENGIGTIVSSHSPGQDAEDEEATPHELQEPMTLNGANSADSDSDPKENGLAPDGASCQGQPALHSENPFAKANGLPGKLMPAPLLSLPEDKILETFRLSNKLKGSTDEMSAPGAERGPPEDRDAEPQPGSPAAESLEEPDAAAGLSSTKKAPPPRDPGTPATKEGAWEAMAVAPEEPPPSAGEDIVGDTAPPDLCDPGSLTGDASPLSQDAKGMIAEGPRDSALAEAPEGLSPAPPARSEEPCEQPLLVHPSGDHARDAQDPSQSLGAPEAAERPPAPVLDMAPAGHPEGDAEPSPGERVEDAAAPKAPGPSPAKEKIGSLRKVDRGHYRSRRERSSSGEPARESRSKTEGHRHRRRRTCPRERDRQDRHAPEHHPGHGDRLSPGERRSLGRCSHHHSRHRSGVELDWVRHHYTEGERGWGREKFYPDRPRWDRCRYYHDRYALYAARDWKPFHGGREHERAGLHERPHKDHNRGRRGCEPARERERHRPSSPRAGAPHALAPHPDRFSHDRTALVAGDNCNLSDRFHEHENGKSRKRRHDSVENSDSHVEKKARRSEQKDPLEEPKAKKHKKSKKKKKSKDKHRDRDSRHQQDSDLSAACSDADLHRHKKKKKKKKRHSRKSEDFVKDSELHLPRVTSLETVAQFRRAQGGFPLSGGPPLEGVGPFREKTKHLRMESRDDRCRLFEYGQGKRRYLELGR
Summary of the method: (§1)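 Each value is an average log2 ratio of fragment to vehicle, tested by unpaired t-test. The underlying Spectronaut label-free quantities were global-median-normalised, and only proteins with ≥2 unique peptides were included. Triplicate HEK293T lysate samples (495 µg) were exposed to fragment at 200 µM or vehicle for 3 h, then to Biotin-Ahx-Ub-VS at 0.5 µM final for 1 h, before NeutrAvidin enrichment of labelled DUBs, LysC and trypsin digestion, and diaPASEF LC-MS/MS.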

USP46 = USP46 (UniProt P62068)
Sequence of USP46 (P62068 whole entry): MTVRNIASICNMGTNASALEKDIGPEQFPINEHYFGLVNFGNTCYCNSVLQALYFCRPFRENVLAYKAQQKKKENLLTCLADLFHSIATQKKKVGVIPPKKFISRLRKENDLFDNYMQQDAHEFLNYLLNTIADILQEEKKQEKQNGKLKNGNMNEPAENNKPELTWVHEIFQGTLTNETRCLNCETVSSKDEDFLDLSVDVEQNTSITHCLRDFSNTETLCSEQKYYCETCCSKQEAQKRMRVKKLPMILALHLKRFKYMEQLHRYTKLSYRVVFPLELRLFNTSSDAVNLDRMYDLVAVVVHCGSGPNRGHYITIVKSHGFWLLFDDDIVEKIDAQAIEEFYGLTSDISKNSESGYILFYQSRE
Summary of the method: as §1

USP47 = biological target: T2, USP47 (UniProt Q96K76)
T2 sequence (whole entry): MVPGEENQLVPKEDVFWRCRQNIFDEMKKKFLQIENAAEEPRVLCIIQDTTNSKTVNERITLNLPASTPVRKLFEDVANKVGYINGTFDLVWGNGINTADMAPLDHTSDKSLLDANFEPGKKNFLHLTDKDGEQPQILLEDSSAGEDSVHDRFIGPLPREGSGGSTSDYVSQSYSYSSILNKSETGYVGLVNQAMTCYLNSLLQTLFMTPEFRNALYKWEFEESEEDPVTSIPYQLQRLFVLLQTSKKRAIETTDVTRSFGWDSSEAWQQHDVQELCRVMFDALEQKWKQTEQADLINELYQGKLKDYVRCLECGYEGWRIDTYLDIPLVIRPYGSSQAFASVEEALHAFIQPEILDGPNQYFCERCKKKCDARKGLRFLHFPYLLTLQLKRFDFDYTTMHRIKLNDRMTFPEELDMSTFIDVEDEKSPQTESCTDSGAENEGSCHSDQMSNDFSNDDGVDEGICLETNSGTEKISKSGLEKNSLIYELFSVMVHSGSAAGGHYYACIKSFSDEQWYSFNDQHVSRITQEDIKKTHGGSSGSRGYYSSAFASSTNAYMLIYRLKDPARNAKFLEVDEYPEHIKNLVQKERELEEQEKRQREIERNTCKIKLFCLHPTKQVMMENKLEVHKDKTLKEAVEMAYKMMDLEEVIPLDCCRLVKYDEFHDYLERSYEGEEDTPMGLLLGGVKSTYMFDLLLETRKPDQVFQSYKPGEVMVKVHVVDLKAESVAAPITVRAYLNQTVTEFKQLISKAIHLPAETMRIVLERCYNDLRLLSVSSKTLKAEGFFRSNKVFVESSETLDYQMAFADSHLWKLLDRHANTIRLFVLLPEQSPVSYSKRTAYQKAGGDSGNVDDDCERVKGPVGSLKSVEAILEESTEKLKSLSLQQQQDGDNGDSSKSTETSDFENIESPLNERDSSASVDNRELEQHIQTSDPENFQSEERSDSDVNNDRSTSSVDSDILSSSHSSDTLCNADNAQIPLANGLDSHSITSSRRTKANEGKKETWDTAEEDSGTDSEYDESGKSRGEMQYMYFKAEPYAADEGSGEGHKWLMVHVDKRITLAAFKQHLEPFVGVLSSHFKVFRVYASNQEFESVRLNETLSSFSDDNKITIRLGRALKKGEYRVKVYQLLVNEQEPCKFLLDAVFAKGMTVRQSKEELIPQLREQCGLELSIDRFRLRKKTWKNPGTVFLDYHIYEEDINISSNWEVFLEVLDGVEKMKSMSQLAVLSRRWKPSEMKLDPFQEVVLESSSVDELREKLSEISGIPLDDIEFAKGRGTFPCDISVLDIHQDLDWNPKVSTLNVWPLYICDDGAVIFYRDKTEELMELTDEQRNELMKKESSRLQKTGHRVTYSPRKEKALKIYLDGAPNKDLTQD
Summary of the method: as §1

USP48 = biological target: T3, USP48 (UniProt Q86UV5)
T3 sequence (whole entry): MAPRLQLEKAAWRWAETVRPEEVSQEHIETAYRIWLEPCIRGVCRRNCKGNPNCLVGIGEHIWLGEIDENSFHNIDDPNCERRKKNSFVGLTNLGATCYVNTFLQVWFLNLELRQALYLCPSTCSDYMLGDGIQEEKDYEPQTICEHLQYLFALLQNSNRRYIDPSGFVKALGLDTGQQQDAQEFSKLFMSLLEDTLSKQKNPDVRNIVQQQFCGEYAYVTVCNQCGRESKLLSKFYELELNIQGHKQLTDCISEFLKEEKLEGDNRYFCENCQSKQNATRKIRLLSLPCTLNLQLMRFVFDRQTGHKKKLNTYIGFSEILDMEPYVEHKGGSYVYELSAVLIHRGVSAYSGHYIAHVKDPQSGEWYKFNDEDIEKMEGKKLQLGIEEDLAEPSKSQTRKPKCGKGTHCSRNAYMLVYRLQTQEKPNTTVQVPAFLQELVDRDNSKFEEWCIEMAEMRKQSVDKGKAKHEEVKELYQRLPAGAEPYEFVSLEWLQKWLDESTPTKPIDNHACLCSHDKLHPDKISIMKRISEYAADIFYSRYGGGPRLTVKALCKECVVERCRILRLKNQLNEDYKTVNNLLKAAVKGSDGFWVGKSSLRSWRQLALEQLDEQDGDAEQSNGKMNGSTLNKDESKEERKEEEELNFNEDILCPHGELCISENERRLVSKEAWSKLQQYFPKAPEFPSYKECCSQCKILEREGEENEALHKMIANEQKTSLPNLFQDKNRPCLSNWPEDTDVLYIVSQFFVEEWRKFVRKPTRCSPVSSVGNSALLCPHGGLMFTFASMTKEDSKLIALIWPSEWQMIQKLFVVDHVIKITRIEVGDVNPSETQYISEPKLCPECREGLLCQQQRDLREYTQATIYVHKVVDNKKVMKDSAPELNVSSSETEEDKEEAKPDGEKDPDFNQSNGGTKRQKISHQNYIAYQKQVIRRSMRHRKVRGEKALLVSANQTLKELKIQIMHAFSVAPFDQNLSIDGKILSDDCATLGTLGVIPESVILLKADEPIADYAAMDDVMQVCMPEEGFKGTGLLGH
Summary of the method: as §1

USP5 = biological target: T4, USP5 (UniProt P45974)
T4 sequence (whole entry): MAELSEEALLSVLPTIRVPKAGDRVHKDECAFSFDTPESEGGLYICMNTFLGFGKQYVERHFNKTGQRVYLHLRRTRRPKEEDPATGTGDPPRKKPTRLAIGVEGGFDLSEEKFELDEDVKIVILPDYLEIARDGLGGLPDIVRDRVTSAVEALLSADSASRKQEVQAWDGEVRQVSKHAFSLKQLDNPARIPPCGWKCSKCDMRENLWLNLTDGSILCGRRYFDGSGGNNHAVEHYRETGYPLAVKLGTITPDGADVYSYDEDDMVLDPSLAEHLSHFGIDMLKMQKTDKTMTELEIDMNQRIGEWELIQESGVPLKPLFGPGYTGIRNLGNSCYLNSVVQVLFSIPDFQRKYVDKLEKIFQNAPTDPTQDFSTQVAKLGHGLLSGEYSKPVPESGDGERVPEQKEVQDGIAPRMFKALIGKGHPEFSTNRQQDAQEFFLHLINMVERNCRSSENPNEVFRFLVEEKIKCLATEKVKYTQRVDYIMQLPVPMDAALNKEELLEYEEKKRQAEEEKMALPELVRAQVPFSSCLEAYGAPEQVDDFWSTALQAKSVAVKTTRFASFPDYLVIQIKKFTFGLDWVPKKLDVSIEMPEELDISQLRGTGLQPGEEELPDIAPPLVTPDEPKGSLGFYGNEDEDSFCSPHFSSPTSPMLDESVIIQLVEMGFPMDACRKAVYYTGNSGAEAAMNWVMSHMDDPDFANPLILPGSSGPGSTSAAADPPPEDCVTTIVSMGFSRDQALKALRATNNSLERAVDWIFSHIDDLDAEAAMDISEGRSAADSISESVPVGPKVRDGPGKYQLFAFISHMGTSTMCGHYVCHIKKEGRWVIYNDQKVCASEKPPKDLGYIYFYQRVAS
Summary of the method: as §1

USP54 = USP54 (UniProt Q70EL1)
Summary of the method: as §1

USP7 = USP7 (UniProt Q93009)
Sequence of USP7 (Q93009 whole entry, looked up): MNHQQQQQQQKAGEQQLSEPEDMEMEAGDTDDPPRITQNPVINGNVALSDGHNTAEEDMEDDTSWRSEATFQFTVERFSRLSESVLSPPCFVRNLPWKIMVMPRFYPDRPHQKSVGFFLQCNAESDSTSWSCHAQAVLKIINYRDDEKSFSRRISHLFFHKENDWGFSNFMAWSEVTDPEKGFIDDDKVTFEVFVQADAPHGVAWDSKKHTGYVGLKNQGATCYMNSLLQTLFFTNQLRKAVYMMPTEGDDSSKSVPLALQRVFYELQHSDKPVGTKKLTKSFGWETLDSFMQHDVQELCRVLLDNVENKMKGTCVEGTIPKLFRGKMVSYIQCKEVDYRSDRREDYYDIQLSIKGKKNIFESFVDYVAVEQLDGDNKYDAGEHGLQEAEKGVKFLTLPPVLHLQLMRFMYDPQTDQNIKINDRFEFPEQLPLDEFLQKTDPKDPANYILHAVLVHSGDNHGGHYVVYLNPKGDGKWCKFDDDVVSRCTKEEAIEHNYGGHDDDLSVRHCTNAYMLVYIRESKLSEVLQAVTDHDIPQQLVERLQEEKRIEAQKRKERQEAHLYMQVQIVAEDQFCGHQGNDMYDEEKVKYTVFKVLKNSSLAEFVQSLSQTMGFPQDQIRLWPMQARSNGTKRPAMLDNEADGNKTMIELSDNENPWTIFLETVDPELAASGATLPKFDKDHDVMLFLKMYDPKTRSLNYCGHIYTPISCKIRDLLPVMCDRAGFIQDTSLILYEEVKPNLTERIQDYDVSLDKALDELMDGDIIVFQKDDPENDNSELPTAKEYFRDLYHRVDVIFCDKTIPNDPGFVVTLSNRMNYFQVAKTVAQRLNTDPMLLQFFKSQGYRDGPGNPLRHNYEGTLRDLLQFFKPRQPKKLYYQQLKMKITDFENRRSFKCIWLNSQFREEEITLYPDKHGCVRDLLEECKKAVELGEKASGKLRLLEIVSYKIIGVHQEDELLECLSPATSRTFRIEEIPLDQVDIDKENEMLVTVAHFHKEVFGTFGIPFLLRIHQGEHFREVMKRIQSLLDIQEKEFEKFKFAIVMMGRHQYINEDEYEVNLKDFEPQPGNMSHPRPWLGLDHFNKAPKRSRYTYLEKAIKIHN
Summary of the method: as §1

USP8 = biological target: T5, USP8 (UniProt P40818)
T5 sequence (whole entry): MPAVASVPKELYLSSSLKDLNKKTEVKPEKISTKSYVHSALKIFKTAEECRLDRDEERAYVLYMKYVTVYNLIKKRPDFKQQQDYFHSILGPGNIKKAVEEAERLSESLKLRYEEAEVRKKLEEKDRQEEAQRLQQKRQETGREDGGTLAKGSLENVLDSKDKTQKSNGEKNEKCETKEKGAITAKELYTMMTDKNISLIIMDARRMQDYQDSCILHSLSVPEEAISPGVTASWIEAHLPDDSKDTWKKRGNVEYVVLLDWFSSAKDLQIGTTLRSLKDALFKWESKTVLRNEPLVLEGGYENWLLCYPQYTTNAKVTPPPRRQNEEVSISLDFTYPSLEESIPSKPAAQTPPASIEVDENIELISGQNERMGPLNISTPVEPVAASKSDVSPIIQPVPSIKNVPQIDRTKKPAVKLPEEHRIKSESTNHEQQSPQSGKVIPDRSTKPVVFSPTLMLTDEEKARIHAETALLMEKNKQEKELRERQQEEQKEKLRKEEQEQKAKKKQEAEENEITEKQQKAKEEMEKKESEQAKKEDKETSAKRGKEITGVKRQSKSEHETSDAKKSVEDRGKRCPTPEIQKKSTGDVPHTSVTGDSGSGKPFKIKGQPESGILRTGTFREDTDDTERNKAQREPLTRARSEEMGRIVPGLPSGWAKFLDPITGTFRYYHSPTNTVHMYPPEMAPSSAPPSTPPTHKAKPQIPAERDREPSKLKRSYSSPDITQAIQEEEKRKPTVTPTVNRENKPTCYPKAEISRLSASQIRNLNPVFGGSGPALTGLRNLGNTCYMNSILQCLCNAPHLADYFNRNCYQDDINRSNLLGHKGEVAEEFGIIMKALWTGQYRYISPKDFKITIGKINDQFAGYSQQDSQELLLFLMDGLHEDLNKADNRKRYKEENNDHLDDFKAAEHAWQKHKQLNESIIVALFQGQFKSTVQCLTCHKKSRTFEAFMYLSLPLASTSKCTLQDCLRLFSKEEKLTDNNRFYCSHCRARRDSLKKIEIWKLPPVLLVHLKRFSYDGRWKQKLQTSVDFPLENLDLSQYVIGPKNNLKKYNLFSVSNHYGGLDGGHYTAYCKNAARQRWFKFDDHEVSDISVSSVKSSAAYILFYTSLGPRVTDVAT
Summary of the method: as §1

USP9X = USP9X (UniProt Q93008)
Sequence of USP9X (Q93008 whole entry): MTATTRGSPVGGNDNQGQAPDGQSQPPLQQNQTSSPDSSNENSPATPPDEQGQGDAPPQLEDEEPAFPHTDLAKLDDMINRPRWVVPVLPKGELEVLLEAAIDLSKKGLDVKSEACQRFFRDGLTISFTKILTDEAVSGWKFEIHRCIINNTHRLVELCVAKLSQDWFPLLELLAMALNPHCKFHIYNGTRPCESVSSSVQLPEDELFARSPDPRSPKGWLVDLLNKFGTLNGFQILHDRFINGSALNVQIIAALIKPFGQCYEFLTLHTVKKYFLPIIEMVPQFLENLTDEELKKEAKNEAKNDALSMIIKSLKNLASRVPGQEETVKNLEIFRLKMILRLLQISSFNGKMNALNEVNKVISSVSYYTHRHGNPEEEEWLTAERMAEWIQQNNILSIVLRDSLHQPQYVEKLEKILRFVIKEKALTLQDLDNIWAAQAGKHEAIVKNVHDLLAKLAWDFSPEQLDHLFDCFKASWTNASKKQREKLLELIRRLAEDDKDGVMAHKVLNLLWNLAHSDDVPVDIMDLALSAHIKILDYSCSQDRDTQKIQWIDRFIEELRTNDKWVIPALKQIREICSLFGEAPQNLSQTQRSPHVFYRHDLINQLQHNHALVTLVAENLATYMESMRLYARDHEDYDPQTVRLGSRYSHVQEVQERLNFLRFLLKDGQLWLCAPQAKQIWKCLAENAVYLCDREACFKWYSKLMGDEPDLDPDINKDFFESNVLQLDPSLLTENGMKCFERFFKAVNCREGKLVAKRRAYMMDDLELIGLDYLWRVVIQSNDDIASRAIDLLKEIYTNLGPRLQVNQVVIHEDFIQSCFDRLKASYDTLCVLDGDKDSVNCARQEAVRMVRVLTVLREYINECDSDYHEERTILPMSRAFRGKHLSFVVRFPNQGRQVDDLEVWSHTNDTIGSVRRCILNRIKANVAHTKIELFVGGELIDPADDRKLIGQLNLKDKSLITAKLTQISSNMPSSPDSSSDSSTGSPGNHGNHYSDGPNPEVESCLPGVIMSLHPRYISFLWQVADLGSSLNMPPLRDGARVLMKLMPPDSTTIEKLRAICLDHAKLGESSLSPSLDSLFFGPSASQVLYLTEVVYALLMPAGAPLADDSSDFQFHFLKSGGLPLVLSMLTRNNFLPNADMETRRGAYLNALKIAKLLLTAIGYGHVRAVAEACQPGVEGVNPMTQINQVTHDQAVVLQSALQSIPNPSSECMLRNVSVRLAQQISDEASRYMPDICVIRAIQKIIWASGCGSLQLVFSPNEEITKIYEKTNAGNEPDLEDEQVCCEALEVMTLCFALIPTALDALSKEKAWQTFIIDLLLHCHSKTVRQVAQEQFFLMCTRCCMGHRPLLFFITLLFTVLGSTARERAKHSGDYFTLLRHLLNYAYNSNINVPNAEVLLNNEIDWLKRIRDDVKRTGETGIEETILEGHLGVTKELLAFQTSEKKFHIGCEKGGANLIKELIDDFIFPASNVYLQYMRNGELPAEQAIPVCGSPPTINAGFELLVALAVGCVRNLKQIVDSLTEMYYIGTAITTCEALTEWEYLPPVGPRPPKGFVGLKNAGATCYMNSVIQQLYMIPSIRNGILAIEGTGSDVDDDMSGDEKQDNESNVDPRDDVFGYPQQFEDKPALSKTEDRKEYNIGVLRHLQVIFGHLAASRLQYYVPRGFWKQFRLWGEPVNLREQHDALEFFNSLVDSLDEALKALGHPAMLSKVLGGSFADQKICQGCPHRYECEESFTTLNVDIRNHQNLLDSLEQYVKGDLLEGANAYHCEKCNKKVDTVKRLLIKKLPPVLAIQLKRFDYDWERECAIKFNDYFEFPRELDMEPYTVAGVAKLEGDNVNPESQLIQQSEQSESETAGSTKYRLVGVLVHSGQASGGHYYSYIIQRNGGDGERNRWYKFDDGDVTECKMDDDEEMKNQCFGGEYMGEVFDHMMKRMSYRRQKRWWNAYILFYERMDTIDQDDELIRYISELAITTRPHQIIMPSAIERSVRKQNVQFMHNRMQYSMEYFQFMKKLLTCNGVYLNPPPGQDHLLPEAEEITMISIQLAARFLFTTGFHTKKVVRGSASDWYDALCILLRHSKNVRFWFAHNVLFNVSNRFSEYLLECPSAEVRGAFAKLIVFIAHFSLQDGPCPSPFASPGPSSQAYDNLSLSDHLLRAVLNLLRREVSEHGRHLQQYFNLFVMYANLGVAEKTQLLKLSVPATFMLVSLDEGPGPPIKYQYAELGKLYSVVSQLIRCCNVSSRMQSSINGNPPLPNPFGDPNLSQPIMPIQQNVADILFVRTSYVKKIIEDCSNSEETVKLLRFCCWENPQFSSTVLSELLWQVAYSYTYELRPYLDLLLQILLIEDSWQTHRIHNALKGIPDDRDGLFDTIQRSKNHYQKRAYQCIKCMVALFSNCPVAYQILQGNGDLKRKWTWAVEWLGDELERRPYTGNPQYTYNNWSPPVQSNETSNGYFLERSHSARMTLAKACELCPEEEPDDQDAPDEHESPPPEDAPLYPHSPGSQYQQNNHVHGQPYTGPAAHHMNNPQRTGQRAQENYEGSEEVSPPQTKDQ
Summary of the method: as §1

UniProt O00487 = biological target: UniProt O00487
Sequence of UniProt O00487 (O00487 whole entry): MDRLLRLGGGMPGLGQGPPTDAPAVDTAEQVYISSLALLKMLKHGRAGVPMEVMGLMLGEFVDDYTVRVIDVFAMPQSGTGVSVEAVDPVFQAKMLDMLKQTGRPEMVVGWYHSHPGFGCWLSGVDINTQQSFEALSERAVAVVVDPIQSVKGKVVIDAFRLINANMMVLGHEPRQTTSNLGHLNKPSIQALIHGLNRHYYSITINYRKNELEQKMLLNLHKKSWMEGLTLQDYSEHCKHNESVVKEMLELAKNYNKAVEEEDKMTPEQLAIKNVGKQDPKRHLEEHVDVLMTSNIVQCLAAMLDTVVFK
Summary of the method: as §1

Measured: log2 ratio of Biotin-Ahx-Ub-VS probe labelling

CC1CN(c2ccc(NC(=O)CCl)cc2)CC(C)O1 (stereo not given)
inactive: USP42 0.0421 | USP46 0.0265 | USP47 -0.557 | USP48 -0.402 | USP5 -0.0419 | USP54 0.973 | USP7 -0.186 | USP8 -0.0842 | USP9X -0.166 | UniProt O00487 -0.0932
